# Data reported in the supplement of paper PMC6555819.
# Test system: RXRa homodimer (NR concentration 180 nM)
# Assay: PBM binding z-score (relative to random genomic background probes); higher = stronger binding; sequences stand for … in GC…GCGATTGACAGCGTAGAATGAAGG
# Summary of the method: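 Regression normalization was applied to scanned fluorescence from custom Agilent 4×180K protein-binding microarrays. Before scanning, arrays were incubated 1 h with ligand-free nuclear receptor dimers, and binding was detected with antibodies against each partner (one per run). Binding z-scores use the random background probes as reference.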
row,Sequence,PBM binding z-score
1,GCTCGGAGGACAAGGTCAGAGGTTTGTCCGTAGA,2.53
2,GGAACGAGGGCATTCAAGTTGATAGCATGGCGAT,0.697
3,CGTTACGGGTCACGAGGTTATAGCACGACGAGCG,7.51
4,AGTCAAAGTTCACTAGGTACCGTAAGATTCAGCT,3.75
5,GGAACGAGGGCAATCGAGTTGATAGCATGGCGAT,0.638
6,GGAGCGAGGGCATTCGAGTTGATAGCATGGCGAT,0.554
7,CTCGAAAGGACGTGCTCAGGTGAGTATACCAAAC,-0.118
8,TCTCGGAGCACACGAAAGGTCAGAGCTCGACATC,3.98
9,TTACCAAGGTGAGCTGATGTCGTTGATCCAACTC,0.239
10,TTTAGTTGGTCACGGAGGTCACACACGACGGGTA,4.87
11,TCTAATTGGTCACGGAGGTCACACACGACGGGTA,5.28
12,TCGAGTAGGTTAGGGACATTCAGAATGGCGTCGA,0.221
13,TCTAGTTGGTCACAGGTCACACACTCGAAATGCG,3.83
14,TCTATTAGTTGATTAGGTCAACCGAAACAGCGGA,2.1
15,CGAACTAGGTCATCCAGGACAGTGGATACATTGA,2.9
16,TCGAGTAGGTTAAGGGCATTCAGAATGGCGTCGA,1.18
17,CGTCCAAGGTCAGAAAGGTCAGTGAATGCCGAGT,5.59
18,AGAATGAGGTTATTAAGATCAGGAAATTGCGGTC,1.75
19,CAAACTAGGTCATTGACAGGACAGTGAATAGTAA,2.89
20,TCTGCTCGGTCAACGATGGTCAGCTAATCTGCTA,0.25
21,CCGACTGGTGCAAGGTTACCATAACGCACAGCCA,0.899
22,GCTGCTAGGTCAACTGATGGTCAGCTTAAGCTCG,3
